Shown are actives, neighbours in structure and some others; about 3.2% of the full set was active somewhere.
AHR act: human AHR activation; AHR-responsive luciferase reporter cells, luminescence; activation, % at 5 µM; hit rate 2.5% among 320,000; in the data active = activation above about 47%;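 note: 0% = vehicle wells and 100% = reference agonist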
NTR1 agonist: agonists of human neurotensin receptor NTR1. hit rate 0.17% among 330,000. AID 493036. NTR1-U2OS beta-arrestin-GFP spot imaging, agonist mode. P30989. activation, % at 20 µM;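 active = activation at or above 40% of the spot to cytoplasm intensity ratio, with at least 20 cells analyzed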;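 note: 0% = DMSO without peptide and 100% = 100 nM NTR1 peptide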
APOBEC3G inh: blocks human APOBEC3G single-stranded DNA deamination | recombinant A3G, ssDNA deamination FAM/TAMRA fluorescence | inhibition, % at 20 µM | hit rate 0.28% among 330,000 | AID 493012;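 active = inhibition of at least 40% at 20 µM, with no more than 30% in the related APOBEC3A deaminase screen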;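 note: plate controls were DMSO wells with A3G for no effect and wells lacking A3G enzyme for full effect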
Target sequence (Q9HC16 whole entry, looked up): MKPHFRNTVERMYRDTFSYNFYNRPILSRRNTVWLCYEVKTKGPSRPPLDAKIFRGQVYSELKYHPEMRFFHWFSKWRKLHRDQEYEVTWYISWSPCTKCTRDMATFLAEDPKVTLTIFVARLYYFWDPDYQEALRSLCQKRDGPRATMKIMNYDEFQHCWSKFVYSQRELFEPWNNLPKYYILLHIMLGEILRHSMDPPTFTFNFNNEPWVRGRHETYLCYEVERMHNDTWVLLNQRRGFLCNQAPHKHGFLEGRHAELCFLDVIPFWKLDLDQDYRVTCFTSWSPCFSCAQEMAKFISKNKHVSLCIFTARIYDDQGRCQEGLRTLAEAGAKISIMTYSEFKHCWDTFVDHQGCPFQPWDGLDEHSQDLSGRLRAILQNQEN
A3A deaminase: inhibitors of human APOBEC3A DNA deaminase; P31941; recombinant A3A, FAM/TAMRA ssDNA deamination fluorescence; inhibition, % at 20 µM; hit rate 0.41% among 330,000; AID 493011;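 active = at least 40% inhibition at 20 µM here, with at most 30% in a related deaminase screen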;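 note: plate controls were A3A with DMSO for no effect and wells lacking A3A enzyme for full effect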
A3A conf: APOBEC3A (human) deaminase inhibition, confirmed; shares compounds with A3A deaminase; recombinant A3A, ssDNA deaminase UDG fluorescence assay; inhibition, % at 20 µM; hit rate 63% among 1,400; AID 493151;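 active = inhibition reaching a set limit, 80% of the first screen's cutoff, at 20 µM in any replicate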;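 note: plate controls were DMSO wells with A3A for no effect and wells lacking A3A enzyme for full effect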
UDG A3A counter: counter-screen for APOBEC3A inhibitors: UDG | inhibition, % at 20 µM | AID 504714 | 1,000 tested, under 10 active | shares compounds with A3A deaminase | UDG counterscreen, FAM/TAMRA uracil oligo fluorescence; call rule not given here
* hit, by the source's call; . = no result given.

SMILES	AHR act	NTR1 agonist	APOBEC3G inh	A3A deaminase	A3A conf	UDG A3A counter
CCCc1n(CC)c2ccccc2[n+]1CC(O)COC1CCCCC1 (configuration not stated)	0	3	15	89*	75*	2
COc1cccc(-c2ccc(-c3noc(-c4cccs4)n3)c(OC)n2)c1	1	6	25	68*	72*	-2
CC(=O)N/C(=N/c1nc(C)cc(C)n1)Nc1ccc(NC(C)=O)cc1	15	2	-4	-1	.	.
COC(=O)C[C@H]1c2cc(C(F)(F)F)ccc2S(=O)(=O)N1Cc1ccccc1OC	3	-2	-7	-1	.	.
CSc1nc(-c2ccco2)nn1C(=O)Cc1ccccc1	0	0	-3	94*	-2	-3
CC(=O)c1nc(N2C(=O)CC(Cc3ccccc3)C2=O)sc1C (configuration not stated)	1	-1	-6	4	.	.
C[N+](C)(C)CCCNC(=O)c1ccc(/C=N/O)nc1	-2	0	15	41*	72*	1
Nc1ccc2oc(-c3ccccn3)nc2c1	0	-1	-3	0	.	.
COC(=O)c1ccc([C@@H]2C[C@H]3CN(Cc4cccnc4)C(=O)[C@]34CCCN24)cc1	-1	1	-4	7	.	.
CN1CCN(c2ccc(S(=O)(=O)N3CCCCC3)cc2NC(=O)/C=C/c2ccc(OC(F)F)cc2)CC1	0	1	-1	29	.	.
CN(/N=C/c1cc([N+](=O)[O-])ccc1O)c1ccccc1	31	6	-2	-2	.	.
CCOc1ccc(C(=O)Nc2cc(C)on2)cc1	8	-3	-2	0	.	.
Cc1cc(=O)[nH]c(SCC(=O)NCc2ccco2)n1	-3	0	18	65*	55*	1
CC1(C)CC2CC(C)(CN2S(=O)(=O)c2cccc(C(=O)OCC(=O)NC(N)=O)c2)C1 (configuration not stated)	-1	1	4	54*	1	.
COc1ccc(CCNc2nc(-c3ccc(F)cc3)c(CC(=O)O)s2)cc1OC	37	1	36	1	.	.
C[N+]1(CC(=O)OCCCc2ccccc2)CCCC1	-2	0	17	55*	81*	-3
Cc1ccc(NC(=O)C2CCN(C(=O)c3cccs3)CC2)c(C)c1	1	-1	14	44*	67*	0
Cc1cc(NC(=O)c2cc(-c3ccccn3)nc3c(Cl)cccc23)no1	23	17	2	1	.	.
O=C(NC1CCCC1)C1CCN(c2cnccn2)CC1	5	0	-10	0	.	.
OCCN1CCN(c2ncnc3nc[nH]c23)CC1	-2	-2	-3	51*	-5	1
COc1ccc(-c2nc3ccccc3c(=O)n2CCCn2ccnc2)cc1	2	-2	-6	-2	.	.
CCn1nc([N+](=O)[O-])c2c(-c3nc4ccccc4o3)c(N)n(CCCOC)c2c1=O	8	7	-2	3	.	.
CC(=O)Nc1ccc(Nc2nnc(-c3ccc(C)c(S(N)(=O)=O)c3)c3ccccc23)cc1	-1	2	-9	61*	-1	-2
CCCCC[n+]1cccc2c3ccccc3ccc21	-2	-1	23	55*	72*	-2
Cc1[nH][nH]c(=O)c1N=Nc1ccc(S(N)(=O)=O)cc1	2	0	-6	-1	.	.
SMILES	AHR act	NTR1 agonist	APOBEC3G inh	A3A deaminase	A3A conf	UDG A3A counter
Cc1ccc(NC(=O)c2cc([N+](=O)[O-])ccc2N2CCCC2)cc1	30	1	-9	-5	.	.
CC(=O)c1c(COC(=O)c2cccnc2)nc2ccccc2[n+]1[O-]	6	2	20	58*	76*	0
Cc1cc(O)c(CN(C)C)c2c1C(=O)/C(=C/c1ccco1)O2	3	1	21	48*	15*	2
COc1cccc(-c2cc(=O)c3cc(NC(C)=O)ccc3[nH]2)c1	15	-4	-1	-2	.	.
COc1ccc(CSCC(=O)N/N=C/c2ccc(OCC(=O)N3CCCCC3)cc2)cc1	1	2	22	52*	52*	-2
COc1ccc(CC(=O)NNC(=O)c2ccccn2)cc1	-3	0	2	46*	-1	.
Cc1ccc(Nc2[nH]c(=O)c3ccccc3c2C(=O)c2ccccc2)cc1	5	0	-2	1	.	.
CC(=O)OC1C2CCC1C([N+]1(C)CCCCC1)CC2 (configuration not stated)	0	0	8	73*	73*	-1
COc1ccc(CCNC(=O)CC2Nc3ccccc3NC2=O)cc1 (configuration not stated)	29	-1	3	10	.	.
COc1ccc(OC)c(S(=O)(=O)NCc2ccccc2)c1	0	-4	-8	1	.	.
COc1ccc(NC(=O)CSc2nc3ccsc3c(=O)n2Cc2ccccn2)c(OC)c1	1	0	-3	43*	6	0
CCN(C(=O)COc1nc(C)cc(C)c1C#N)c1ccccc1	0	0	10	59*	5	.
Cc1ccc(OS(=O)(=O)c2c(C)nn(C)c2Cl)c(C)c1	20	1	-9	-4	.	.
N#C/C(=C\c1c[nH]c2ccccc12)C(=O)NCC1CCCO1 (configuration not stated)	-4	2	22	63*	64*	2
CCc1n(CC(O)COCC2CC=CCC2)c2ccccc2[n+]1C (configuration not stated)	1	1	27	62*	70*	-2
CC[n+]1ccc2cc(OC)c(OC)cc2c1Cc1ccc(OC)c(OC)c1	1	0	9	69*	43*	.
CCCC(=O)n1nc(-c2ccc(OC)cc2)nc1N	0	0	-3	7	.	.
CCOc1ccc(NC(=O)CC2C(=O)N(c3ccccc3)C(=O)N2CCc2cccs2)cc1 (configuration not stated)	6	1	-6	72*	-51	-2
C[n+]1ccccc1/C=C/c1ccc([N+](=O)[O-])cc1	2	0	23	57*	62*	.
CCCCn1cnc(C(=O)OCC)c1N	2	-1	-3	0	.	.
O=C(NNC(=O)c1cccc(-n2cccc2)c1)c1ccc(F)cc1	-2	0	18	42*	28*	-1
CSc1ccc(S(=O)(=O)N2CCC(C(=O)NCC3CCCO3)CC2)cc1 (configuration not stated)	-1	-1	11	63*	56*	2
Cc1ccc2[nH]c(=O)c(CN(CC3COCCO3)C(=O)Nc3ccccc3F)cc2c1 (configuration not stated)	2	1	10	2	.	.
COC(=O)C1=C(C)N(Cc2ccccc2)C(=NCCCCO)N[C@H]1c1cccc(C(F)(F)F)c1	-1	0	9	44*	57*	-1

Bioassay records deposited in PubChem by several laboratories.
